Data from PubChem BioAssay (EPA / NIEHS).
Inconclusive results are not listed. Some structures have more than one record in an assay (separate samples or runs), and their calls can disagree. The source made the active and inactive calls. How the source made its calls, unless noted: active means hit-call score of the fitted dose curve at least 0.9, where 1 is the maximum; inconclusive means response in the unintended direction; inactive means score below 0.9.

Tests used:
[1] = target: bovine Estrogen Receptor (ER), ESR1 (gene 407238) (UniProt P49884); assay: NVS_NR_bER: NovaScreen (NVS) Nuclear Receptor Binding Assay for bovine Estrogen Receptor (ER) (AID 2283345);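 further: actives lower the bound radioligand count which means they displace the ER ligand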
bovine Estrogen Receptor (ER), ESR1 (gene 407238), sequence (P49884 whole entry, looked up): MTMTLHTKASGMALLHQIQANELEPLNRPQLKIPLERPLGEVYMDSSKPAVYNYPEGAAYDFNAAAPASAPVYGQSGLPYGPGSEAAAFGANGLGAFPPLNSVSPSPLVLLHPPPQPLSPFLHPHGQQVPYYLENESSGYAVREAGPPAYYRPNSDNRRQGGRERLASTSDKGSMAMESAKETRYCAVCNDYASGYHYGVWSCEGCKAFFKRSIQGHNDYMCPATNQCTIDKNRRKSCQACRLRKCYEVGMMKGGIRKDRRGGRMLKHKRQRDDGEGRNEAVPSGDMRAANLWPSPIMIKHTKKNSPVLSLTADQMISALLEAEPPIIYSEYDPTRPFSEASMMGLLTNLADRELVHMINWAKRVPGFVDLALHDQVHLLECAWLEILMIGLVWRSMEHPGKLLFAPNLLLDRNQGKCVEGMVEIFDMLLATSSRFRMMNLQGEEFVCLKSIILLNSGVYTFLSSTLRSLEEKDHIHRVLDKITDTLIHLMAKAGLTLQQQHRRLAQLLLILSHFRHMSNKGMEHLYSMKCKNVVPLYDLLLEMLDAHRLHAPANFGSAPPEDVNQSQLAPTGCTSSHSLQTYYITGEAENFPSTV
Procedure, shortened: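 Bovine uterine membranes; tritiated or iodinated radioligand; competitive displacement; 18 h; scintillation read; DMSO negative control; 25 uM duplicates, then concentration series for actives.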

[2] = target: Estrogen receptor (Homo sapiens) (UniProt P03372); assay: OT_ER_ERaERa_1440: Odyssey Thera (OT) 24-hour HEK293T Protein-Complementation Assay for Estrogen Receptor-alpha/-alpha Homodimer (AID 2283349);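 further: hits raise fluorescence above DMSO for agonists and antagonists alike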
Estrogen receptor (Homo sapiens), sequence (P03372 whole entry, looked up, the tested form may be a part): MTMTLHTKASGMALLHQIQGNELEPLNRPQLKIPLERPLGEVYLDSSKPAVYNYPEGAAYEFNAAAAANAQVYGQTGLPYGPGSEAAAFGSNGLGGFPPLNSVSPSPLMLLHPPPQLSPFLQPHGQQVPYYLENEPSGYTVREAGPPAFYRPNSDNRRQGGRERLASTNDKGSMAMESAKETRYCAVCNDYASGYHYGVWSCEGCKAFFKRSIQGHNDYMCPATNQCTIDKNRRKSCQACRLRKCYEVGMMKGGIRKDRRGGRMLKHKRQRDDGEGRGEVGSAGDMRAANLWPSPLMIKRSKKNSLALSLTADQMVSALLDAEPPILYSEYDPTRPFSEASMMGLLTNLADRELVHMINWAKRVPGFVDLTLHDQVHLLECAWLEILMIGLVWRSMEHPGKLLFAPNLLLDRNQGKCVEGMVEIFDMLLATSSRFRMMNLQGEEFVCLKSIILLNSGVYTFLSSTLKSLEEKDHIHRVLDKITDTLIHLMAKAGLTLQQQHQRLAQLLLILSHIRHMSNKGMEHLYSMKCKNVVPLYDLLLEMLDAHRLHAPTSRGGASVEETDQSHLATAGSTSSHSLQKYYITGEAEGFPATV
Procedure, shortened: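 HEK293T, stable ERα LBD (aa 310-547) homodimer PCA; 24 h compound exposure; mean fluorescence intensity (nuclear for agonists, nuclear plus cytoplasmic for antagonists) vs vehicle; positive fitting direction, DMSO baseline.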

[3] = target: Estrogen receptor (Homo sapiens) (UniProt P03372); assay: OT_ER_ERaERa_0480: Odyssey Thera (OT) 8-hour HEK293T Protein-Complementation Assay for Estrogen Receptor-alpha/-alpha Homodimer (AID 2283351);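 further: rise in fluorescence from reassembled reporter fragments on ERα LBD homodimer in nucleus or whole cell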
Procedure, shortened: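 HEK293T cells stably expressing a PCA pair of ER alpha LBD (residues 310-547) were dosed for 8 hours. The gain in fluorescence intensity, nuclear for agonists and whole-cell for antagonists, was measured by laser scanning cytometry against DMSO vehicle.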

[4] = target: T1, Estrogen receptor (Homo sapiens) + Estrogen receptor beta (Homo sapiens) (UniProt P03372+Q92731); assay: OT_ER_ERaERb_0480: Odyssey Thera (OT) 8-hour HEK293T Protein-Complementation Assay for Estrogen Receptor-alpha/-beta Heterodimer (AID 2283352)
T1 sequence (P03372 whole entry, looked up, the tested form may be a part): as above
T1 sequence (Q92731 whole entry, looked up, the tested form may be a part): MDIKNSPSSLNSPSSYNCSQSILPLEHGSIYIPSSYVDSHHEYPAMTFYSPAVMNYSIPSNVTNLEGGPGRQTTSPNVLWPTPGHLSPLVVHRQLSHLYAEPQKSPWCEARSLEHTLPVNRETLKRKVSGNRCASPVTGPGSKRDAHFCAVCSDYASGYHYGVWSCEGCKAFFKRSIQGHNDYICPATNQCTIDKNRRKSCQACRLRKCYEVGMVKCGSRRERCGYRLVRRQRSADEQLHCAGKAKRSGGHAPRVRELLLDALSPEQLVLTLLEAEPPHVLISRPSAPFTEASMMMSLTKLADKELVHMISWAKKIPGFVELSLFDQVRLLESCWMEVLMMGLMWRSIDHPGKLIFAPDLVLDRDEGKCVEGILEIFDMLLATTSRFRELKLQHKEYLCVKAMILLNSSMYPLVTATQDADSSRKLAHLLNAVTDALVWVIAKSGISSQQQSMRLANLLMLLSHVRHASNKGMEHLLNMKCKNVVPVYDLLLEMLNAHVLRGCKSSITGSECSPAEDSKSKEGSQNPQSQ
Procedure, shortened: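 Increase in mean fluorescence intensity, measured by laser scanning plate cytometry, reported ER-alpha/ER-beta LBD complementation in HEK293T cells after 8 h chemical exposure. DMSO served as baseline; basal signal is low, punctate and cytoplasmic.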

[5] = target: T1, Estrogen receptor (Homo sapiens) + Estrogen receptor beta (Homo sapiens); assay: OT_ER_ERaERb_1440: Odyssey Thera (OT) 24-hour HEK293T Protein-Complementation Assay for Estrogen Receptor-alpha/-beta Homodimer (AID 2283356);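 further: heteromer of ER alpha and ER beta binding domains; hits raise reporter fluorescence and both agonists and antagonists give an increase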
Procedure, shortened: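 Heterodimerisation of ERα (aa 310-547) and ERβ (aa 263-489) ligand binding domains was tracked as fluorescence gain in stably transfected HEK293T cells following 24 h dosing, normalised to DMSO controls.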

[6] = target: Estrogen receptor (Homo sapiens) (UniProt P03372); assay: OT_ERa_GFPERaERE_0480: Odyssey Thera (OT) 8-hour HeLa Transcription Induction Assay for Estrogen Receptor (AID 2283381; active means hit-call score of the fitted dose curve at least 0.9, where 1 is the maximum; inactive means score below 0.9)
Procedure, shortened: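 Fluorescence microscopy with high-content image analysis measures ERE-driven GFP induction in HeLa cells at 8 h post-dose. Increases fitted against DMSO baseline.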

[7] = target: Estrogen receptor (Homo sapiens) (UniProt P03372); assay: OT_ERa_GFPERaERE_0120: Odyssey Thera (OT) 2-hour HeLa Transcription Induction Assay for Estrogen Receptor (AID 2283382)
Procedure, shortened: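 Fluorescence-microscopy images of the GFP-ERα/ERE reporter, scored by high-content image algorithms, give the readout. HeLa exposure lasted 2 h, and only signal increase over DMSO was fitted.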

SERPINA7 (gene 6906) = assay: CCTE_GLTED_hTBG: CCTE's human Thyroxine-binding Globulin (TBG) Inhibition Assay, Great Lakes Toxicology and Ecology Division (GLTED) Lab (AID 2284343);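 further: active chemicals lower fluorescence versus DMSO baseline by displacing probe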
Procedure, shortened: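 Cell-free displacement of the fluorescent probe ANSA from human thyroxine-binding globulin after 2 h exposure. Read-out at ex 380/em 475 nm; DMSO baseline.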

KRT18 (gene 3875) = assay: BSK_BE3C_Keratin818: BioMAP Diversity Plus: BE3C Assay for Keratin 818 Biomarker Activity (AID 2284282; active means hit-call score of the fitted dose curve at least 0.9, where 1 is the maximum; inactive means score below 0.9); conditions: primary human bronchial epithelial cells
Procedure, shortened: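 ELISA readout of Keratin 8/18 in human primary bronchial epithelial cultures after 24 h chemical exposure, DMSO baseline. Parallel SRB staining (0.1%, TCA-fixed, 560 nm) served as cytotoxicity check.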

[8] = CCTE_Deisenroth_5AR_NBTE_donor: CCTE's 5alpha-reductase NanoBRET Target Engagement Assay […], Deisenroth Lab (AID 2284319; active means hit-call score of the fitted dose curve at least 0.9, where 1 is the maximum; inactive means score below 0.9); conditions: actives raise or lower the signal
Procedure, shortened: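 In this secondary endpoint, donor luminescence from SRD5A2-NanoLuc in transfected HEK293T flags artifacts. Test chemical (10 nM - 29.9 uM) is present five hours, tracer the last two; mock-tracer wells run plate-matched; data fitted bidirectionally against DMSO.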

[9] = CCTE_Deisenroth_5AR_NBTE_acceptor: CCTE's 5alpha-reductase NanoBRET Target Engagement Assay - Autofluorescence Screen, Deisenroth Lab (AID 2284321; active means hit-call score of the fitted dose curve at least 0.9, where 1 is the maximum; inactive means score below 0.9;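 further: compound fluorescence in the acceptor channel under 460 nm excitation flags autofluorescence artifacts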); conditions: actives raise or lower the signal
Procedure, shortened: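 Chemicals diluted to a nominal 100 uM in DMSO were scanned at 460 nm excitation. Samples were read in three independent runs (n=3). Gain or loss of acceptor signal was fitted relative to DMSO.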

SRD5A2 (gene 6716) = assay: CCTE_Deisenroth_5AR_NBTE_ratio: CCTE's 5alpha-reductase NanoBRET Target Engagement Assay - Ratio, Deisenroth Lab (AID 2284322; active means hit-call score of the fitted dose curve at least 0.9, where 1 is the maximum; inactive means score below 0.9); conditions: actives raise or lower the signal
Procedure, shortened: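 HEK293T cells transiently expressing an SRD5A2-NanoLuc fusion (20 h post-transfection) were exposed to test chemical (10 nM - 29.9 uM, 8 points) for 3 h, then testosterone tracer for a further 2 h. Acceptor/donor BRET ratio was fitted bidirectionally against DMSO baseline.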

TTR (gene 7276) = assay: CCTE_GLTED_hTTR_0.125uM: CCTE's human Transthyretin (hTTR) Inhibition Assay, with 0.125uM TTR, Great Lakes Toxicology and Ecology Division (GLTED) Lab (AID 2284431; active means hit-call score of the fitted dose curve at least 0.9, where 1 is the maximum; inactive means score below 0.9;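 further: hits lower the fluorescence signal relative to DMSO baseline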)
Procedure, shortened: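 Probe-displacement format: chemicals competing for the T4 site release ANSA from 0.125uM TTR during a 2 h incubation, measured by fluorescence at 380 excitation and 475 emission.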

[10] = target: Cytochrome P450 2C19 (Homo sapiens) (UniProt P33261); assay: NVS_ADME_hCYP2C19: NovaScreen (NVS) CYP450-related Enzyme Activity (ADME) Assay for human CYP2C19 (AID 2283113);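 on AC50: potency for inhibition seen as loss of fluorescent signal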
Procedure, shortened: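 Chemicals first screened in duplicate at 10 uM against recombinant human enzyme produced in insect cells; confirmed actives then run as concentration series. Fluorogenic substrate turnover read by fluorescence after 1 h, normalised to acetonitrile.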

[11] = target: human Phosphatase and Tensin Homolog (PTEN), PTEN (gene 5728) (UniProt P60484); assay: NVS_ENZ_hPTEN: NovaScreen (NVS) Enzymatic Assay for human Phosphatase and Tensin Homolog (PTEN) (AID 2283203)
human Phosphatase and Tensin Homolog (PTEN), PTEN (gene 5728), sequence (P60484 whole entry, looked up): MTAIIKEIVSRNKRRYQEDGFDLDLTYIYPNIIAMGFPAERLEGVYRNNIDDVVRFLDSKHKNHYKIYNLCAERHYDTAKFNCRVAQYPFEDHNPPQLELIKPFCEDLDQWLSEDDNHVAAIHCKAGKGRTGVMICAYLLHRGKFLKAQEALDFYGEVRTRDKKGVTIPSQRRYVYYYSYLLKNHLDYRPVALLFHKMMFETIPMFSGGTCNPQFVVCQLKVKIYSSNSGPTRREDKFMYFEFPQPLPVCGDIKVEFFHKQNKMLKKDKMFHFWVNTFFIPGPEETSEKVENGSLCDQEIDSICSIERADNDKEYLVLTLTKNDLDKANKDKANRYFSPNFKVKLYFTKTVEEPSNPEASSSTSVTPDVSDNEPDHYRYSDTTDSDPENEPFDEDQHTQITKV
Procedure, shortened: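 Loss of fluorescent product signal after mobility-shift separation reports PTEN activity, recombinant human enzyme, 1 h after compound addition. Single 25 uM duplicate screen, then concentration-response on actives; DMSO baseline.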

[12] = target: human Protein Tyrosine Phosphatase Non-receptor Type 2 (PTPN2), PTPN2 (gene 5771) (UniProt P17706); assay: NVS_ENZ_hPTPN2: NovaScreen (NVS) Enzymatic Assay for human Protein Tyrosine Phosphatase Non-receptor Type 2 (PTPN2) (AID 2283207)
human Protein Tyrosine Phosphatase Non-receptor Type 2 (PTPN2), PTPN2 (gene 5771), sequence (P17706 whole entry, looked up): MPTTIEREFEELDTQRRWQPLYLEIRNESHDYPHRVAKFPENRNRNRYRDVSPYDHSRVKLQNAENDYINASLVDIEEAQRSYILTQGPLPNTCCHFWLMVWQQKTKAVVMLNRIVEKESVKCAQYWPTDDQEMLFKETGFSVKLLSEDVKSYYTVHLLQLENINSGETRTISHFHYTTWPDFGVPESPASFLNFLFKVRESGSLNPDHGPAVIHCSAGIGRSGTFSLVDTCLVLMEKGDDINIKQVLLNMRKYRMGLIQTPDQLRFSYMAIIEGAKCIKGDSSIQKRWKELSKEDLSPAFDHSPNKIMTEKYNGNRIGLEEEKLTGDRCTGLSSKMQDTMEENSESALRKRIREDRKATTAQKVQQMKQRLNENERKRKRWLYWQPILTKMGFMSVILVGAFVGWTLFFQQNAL
Procedure, shortened: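 Activity measured as fluorescence after mobility-shift separation of substrate and product, 1 h after compound. Duplicate single-point 25 uM primary testing, concentration series for actives; inhibition scored as signal loss relative to DMSO baseline.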

Caspase-1 (Homo sapiens) = Caspase-1 (Homo sapiens) (UniProt P29466); assay: NVS_ENZ_hCASP1: NovaScreen (NVS) Enzymatic Assay for human Caspase 1 (CASP1) (AID 2283132)
Caspase-1 (Homo sapiens), sequence (P29466 whole entry, looked up): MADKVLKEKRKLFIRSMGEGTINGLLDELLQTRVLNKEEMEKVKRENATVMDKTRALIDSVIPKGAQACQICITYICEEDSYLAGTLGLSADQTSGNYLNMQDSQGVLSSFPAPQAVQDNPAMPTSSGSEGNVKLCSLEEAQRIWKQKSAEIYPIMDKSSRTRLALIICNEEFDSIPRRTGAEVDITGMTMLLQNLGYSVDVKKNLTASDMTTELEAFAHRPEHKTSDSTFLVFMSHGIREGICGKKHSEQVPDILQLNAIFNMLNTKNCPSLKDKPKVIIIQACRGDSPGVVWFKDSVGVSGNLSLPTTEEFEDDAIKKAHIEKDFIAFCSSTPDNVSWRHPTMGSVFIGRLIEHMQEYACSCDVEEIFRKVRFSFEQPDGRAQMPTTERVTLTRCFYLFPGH
Procedure, shortened: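 Compounds were first tested in duplicate at 25 uM, with follow-up concentration series up to 50 uM. The bacterially expressed enzyme was read by fluorescence at 1 h post-dosing. Signal loss versus DMSO baseline indicates reduced enzyme activity.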

[13] = target: human Matrix Metalloproteinase-1 (MMP1), MMP1 (gene 4312) (UniProt P03956); assay: NVS_ENZ_hMMP1: NovaScreen (NVS) Enzymatic Assay for human Matrix Metalloproteinase-1 (MMP1) (AID 2283181)
human Matrix Metalloproteinase-1 (MMP1), MMP1 (gene 4312), sequence (P03956 whole entry, looked up): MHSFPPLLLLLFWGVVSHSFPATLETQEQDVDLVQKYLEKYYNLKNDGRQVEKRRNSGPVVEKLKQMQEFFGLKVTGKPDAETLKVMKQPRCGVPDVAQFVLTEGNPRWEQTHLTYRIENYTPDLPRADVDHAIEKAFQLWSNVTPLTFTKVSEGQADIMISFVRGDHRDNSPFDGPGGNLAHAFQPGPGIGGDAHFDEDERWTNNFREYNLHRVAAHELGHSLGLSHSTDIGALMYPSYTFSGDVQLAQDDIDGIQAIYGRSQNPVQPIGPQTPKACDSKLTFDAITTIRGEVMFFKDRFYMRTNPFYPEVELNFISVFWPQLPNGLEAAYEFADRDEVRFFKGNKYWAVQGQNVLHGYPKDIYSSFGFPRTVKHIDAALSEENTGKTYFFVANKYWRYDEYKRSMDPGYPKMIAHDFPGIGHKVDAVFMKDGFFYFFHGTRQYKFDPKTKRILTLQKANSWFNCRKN
Procedure, shortened: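 Cell-free fluorescent substrate assay of human MMP1, read after 1 h. A single 25 uM duplicate screen was followed by concentration series to a maximum of 50 uM for actives meeting threshold; inhibition analysed against DMSO baseline.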

[14] = target: rat Acetylcholinesterase (AChE), Ache (gene 83817) (UniProt P37136); assay: NVS_ENZ_rAChE: NovaScreen (NVS) Enzymatic Assay for rat Acetylcholinesterase (AChE) (AID 2283233)
rat Acetylcholinesterase (AChE), Ache (gene 83817), sequence (P37136 whole entry, looked up): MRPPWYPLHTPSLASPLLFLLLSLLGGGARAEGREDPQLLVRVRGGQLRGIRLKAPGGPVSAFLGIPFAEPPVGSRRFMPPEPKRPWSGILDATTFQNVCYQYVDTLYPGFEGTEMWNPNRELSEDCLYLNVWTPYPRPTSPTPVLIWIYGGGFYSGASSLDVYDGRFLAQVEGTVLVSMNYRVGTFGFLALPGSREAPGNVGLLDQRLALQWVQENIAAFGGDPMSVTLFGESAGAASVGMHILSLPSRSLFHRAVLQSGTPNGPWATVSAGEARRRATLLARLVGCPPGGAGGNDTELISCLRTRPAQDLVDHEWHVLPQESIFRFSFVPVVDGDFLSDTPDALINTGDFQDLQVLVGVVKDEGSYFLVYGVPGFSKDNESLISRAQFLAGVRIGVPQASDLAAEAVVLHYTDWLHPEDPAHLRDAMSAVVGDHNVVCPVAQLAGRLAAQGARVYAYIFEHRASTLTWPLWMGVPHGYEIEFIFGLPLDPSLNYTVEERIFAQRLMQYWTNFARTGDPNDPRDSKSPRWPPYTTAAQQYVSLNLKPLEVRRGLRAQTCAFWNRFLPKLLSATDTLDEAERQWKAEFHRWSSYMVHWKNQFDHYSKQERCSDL
Procedure, shortened: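 Compounds first screened at 25 uM in duplicate, then those passing threshold tested in concentration series up to 50 uM, against AChE from rat brain membranes. Enzyme activity read by absorbance at 0.33 h; inhibition scored versus DMSO.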

[15] = target: human AMP-activated Protein Kinase, alpha 1 (AMPKa1), PRKAA1 (gene 5562) (UniProt Q13131); assay: NVS_ENZ_hAMPKa1: NovaScreen (NVS) Enzymatic Assay for human AMP-activated Protein Kinase, alpha 1 (AMPKa1) (AID 2283130)
human AMP-activated Protein Kinase, alpha 1 (AMPKa1), PRKAA1 (gene 5562), sequence (Q13131 whole entry, looked up): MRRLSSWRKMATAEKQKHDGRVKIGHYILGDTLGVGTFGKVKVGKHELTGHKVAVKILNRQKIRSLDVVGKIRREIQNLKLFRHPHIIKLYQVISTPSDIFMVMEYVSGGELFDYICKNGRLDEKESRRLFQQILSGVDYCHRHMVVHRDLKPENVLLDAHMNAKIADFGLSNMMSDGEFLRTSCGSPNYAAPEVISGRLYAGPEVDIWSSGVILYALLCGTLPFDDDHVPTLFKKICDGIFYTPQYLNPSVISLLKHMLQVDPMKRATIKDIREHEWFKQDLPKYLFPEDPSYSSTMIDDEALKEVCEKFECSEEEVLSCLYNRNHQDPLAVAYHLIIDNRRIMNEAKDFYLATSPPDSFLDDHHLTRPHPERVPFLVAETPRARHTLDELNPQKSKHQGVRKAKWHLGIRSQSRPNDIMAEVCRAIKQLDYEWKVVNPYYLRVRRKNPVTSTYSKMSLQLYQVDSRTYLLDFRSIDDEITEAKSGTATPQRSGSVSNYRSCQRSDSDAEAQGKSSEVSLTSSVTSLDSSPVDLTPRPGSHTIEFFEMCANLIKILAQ
Procedure, shortened: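 Compounds were screened in duplicate at 25 uM, and those reaching ~30% inhibition were titrated up to 50 uM. The enzyme was recombinant human AMPKα1, and kinase turnover was read by fluorescence/mobility shift 1 h post-dosing as loss of signal versus DMSO.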

For `c1ccc(P(c2ccccc2)c2ccccc2)cc1`, the outcome [1] was “inactive”, the outcome [2] was “inactive” and the AC50 [3] was 60.6 µM (active). For the same compound, the AC50 [4] was 28.5 µM (active), the AC50 [5] was 64.4 µM (active) and the AC50 [6] was 84.1 µM (active). For the same compound, the AC50 [7] was 17 µM (active) and the AC50 (SERPINA7 (gene 6906)) was 41.7 µM (active).
With `Oc1ccc(C2(c3ccc(O)cc3)c3ccccc3-c3ccccc32)cc1` the outcome [1] was “inactive”, the AC50 (KRT18 (gene 3875)) was 0.15 µM (active) and the outcome (KRT18 (gene 3875)) was “inactive”.
With `CC(=O)c1cc2c(cc1C)C(C)(C)C(C)CC2(C)C` (configuration not stated) the outcome [8] was “inactive”, the outcome [9] was “inactive” and the outcome (SRD5A2 (gene 6716)) was “inactive”.
In the case of `Oc1cc(Cl)ccc1Cl`, the outcome [8] is reported as “inactive”, the outcome [9] is reported as “inactive” and the outcome (SRD5A2 (gene 6716)) is reported as “inactive”. The AC50 (TTR (gene 7276)) was 1.17 µM (active).
With `CC1(C)[C@H](C(=O)O[C@H](C#N)c2cccc(Oc3ccccc3)c2)[C@@H]1C=C(Br)Br` the AC50 [10] was 0.134 µM (active) and the outcome [10] was “inactive”.
In the case of `CC(C)(c1cc(Cl)c(O)c(Cl)c1)c1cc(Cl)c(O)c(Cl)c1`, the AC50 [10] is reported as 0.992 µM (active), the AC50 (SERPINA7 (gene 6906)) is reported as 8.77 µM (active) and the AC50 (TTR (gene 7276)) is reported as 0.0355 µM (active).
For `C=CC(=O)OCC(CC)CCCC` (configuration not stated), the outcome [8] was “inactive”, the outcome [9] was “inactive” and the outcome (SRD5A2 (gene 6716)) was “inactive”.
In the case of `CCCCCCCCCCCC#N`, the outcome [11] is reported as “inactive”.
For `CCOP(=O)(OCC)Oc1ccc([N+](=O)[O-])cc1`, the AC50 (TTR (gene 7276)) was 5.87 µM (active).
In the case of `COc1ccc(CO)cc1`, the outcome (KRT18 (gene 3875)) is reported as “inactive”.
For `O=[N+]([O-])c1ccc(Cl)cc1`, the outcome [12] was “inactive”.
With `Cc1cc(C)c(C2=C(OC(=O)CC(C)(C)C)C3(CCCC3)OC2=O)c(C)c1` the outcome [2] was “inactive”, the outcome [3] was “inactive” and the outcome [4] was “inactive”. The outcome [5] was “inactive”, the outcome [6] was “inactive” and the outcome [7] was “inactive”.
For `SCc1ccco1`, the AC50 [11] was 25 µM (active).
For `Oc1cc2ccccc2c2ccccc12`, the AC50 (Caspase-1 (Homo sapiens)) was 12.1 µM (active).
In the case of `COc1ccc(S(=O)(=O)N2C(=O)[C@@](c3ccccc3OC)(N3C[C@H](O)C[C@H]3C(=O)N(C)C)c3cc(Cl)ccc32)c(OC)c1`, the outcome [13] is reported as “inactive”.
In the case of `O=Cc1ccccc1C=O`, the outcome [14] is reported as “inactive”.
For `CCOc1cccc(-n2cc(C(=O)N3CCN(c4cc(C(=O)O)c5ccccc5c4)CC3)nc2-c2ccc(C)cc2)c1`, the outcome (Caspase-1 (Homo sapiens)) was “inactive”.
For `Cc1nc(-c2ccc3c(c2)CCN(CCC2CCC(NC(=O)/C=C/c4ccc(F)cc4)CC2)CC3)no1` (configuration not stated), the outcome [15] was “inactive”.
With `CCCCCCCCCCCCc1ccccc1S(=O)(=O)O` the AC50 [12] was 19.9 µM (active).
In the case of `CCC(C)N(C)C(=O)c1cc2ccccc2c(-c2ccccc2Cl)n1` (configuration not stated), the outcome [15] is reported as “inactive”.
For `CN(C)c1ccc(C(=C2C=CC(=[N+](C)C)C=C2)c2ccc(N(C)C)cc2)cc1`, the outcome (Caspase-1 (Homo sapiens)) was “inactive” and the AC50 [14] was 17.1 µM (active).
For `CCCCCC(=O)O`, the outcome [15] was “inactive” and the outcome [13] was “inactive”.
For `CN(C)c1ccc(N=NS(=O)(=O)O)cc1`, the outcome [13] was “inactive” and the outcome [11] was “inactive”.
With `Cc1cc(CCN2CCN(c3nsc4ccccc34)CC2)cc2c1NC(=O)CC2(C)C` the outcome [14] was “inactive”.
For `COc1cc(C(=O)NC2CCN(C)CC2)ccc1Nc1ncc2c(n1)N(C1CCCC1)CC(F)(F)C(=O)N2C`, the AC50 [12] was 6.13 µM (active).
